Screens: PubChem, National Center for Advancing Translational Sciences (NCATS)
The list is not random: actives were taken first. Their share in the collection is about 11%.
NIH3T3 tox: kills NIH 3T3 cells. NIH 3T3 viability, CellTiter-Glo ATP luminescence, 48-72 h. Potency, µM (top dose mostly 96.7 µM), without a hit: top-dose activity change, negative = cytotoxicity, usual class: inhibitors. 94,000 tested, 4.3% active. AID 1345082; active means well fitted curve in the direction sought with a large enough effect; inconclusive means small, poorly fitted or top-dose-only effect, or another doubt; inactive means no such curve, though single readings can be large; an effect the other way counts as inactive or inconclusive; further: on the % scale 0 is the no-effect control and ±100 the full control effect; nearly all actives have a fitted effect of over 55% in size
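Cytotoxicity was measured by CellTiter-Glo ATP luminescence after 48 or 72 h compound exposure at 37 °C. Mouse NIH 3T3 fibroblasts were seeded at 400 cells/well and dosed by 23 nL pin transfer.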
hNpr1 antagonist: antagonists of human natriuretic peptide receptor Npr1; AID 1347048; 76,000 tested, 1.6% active; HEK293 hNpr1 GloSensor cGMP, ANP-stimulated luminescence; Potency, µM (highest dose often 46.3 µM), for inactives: top-dose activity change, negative = inhibition, usual class: inhibitors; P16066; further: on the % scale 0 is the no-effect control and ±100 the full control effect; nearly all actives have a fitted effect of over 60% in size
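HEK293 cells stably expressing human Npr1 and cGMP GloSensor pGS-40F, loaded 2 h with 2% GloSensor reagent, given compound 30 min at room temperature. Luminescence read before and 20 min after 0.1 nM hNppA.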
HEK cytotox: cytotoxic compounds in HEK 293 cells | HEK 293 viability, ATP luminescence (CellTiter-Glo), 48-72 h | AID 1345083 | 94,000 tested, 6.6% active | Potency, µM (top dose mostly 115 µM), inactives show top-dose activity change, negative = cytotoxicity, usual class: inhibitors; active means well fitted curve in the direction sought with a large enough effect; inconclusive means small, poorly fitted or top-dose-only effect, or another doubt; inactive means no such curve, though single readings can be large; an effect the other way counts as inactive or inconclusive; further: on the % scale 0 is the no-effect control and ±100 the full control effect; nearly all actives have a fitted effect of over 60% in size
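Luminescence from cellular ATP, measured with CellTiter-Glo, indicates HEK 293 viability. Cells plated at 250 cells/well are treated with compound for 48 or 72 hr at 37 degree Celsius before reagent addition.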
Luciferase inh: inhibitors of firefly (Photinus pyralis) luciferase | purified P. pyralis luciferase, luminescence, biochemical | Potency, µM (doses to about 115 µM), usual class: inhibitors | 76,000 tested, 2.5% active; active means well fitted curve in the direction sought with a large enough effect; inconclusive means small, poorly fitted or top-dose-only effect, or another doubt; inactive means no such curve, though single readings can be large; an effect the other way counts as inactive or inconclusive; further: on the % scale 0 is the no-effect control and ±100 the full control effect; nearly all actives have a fitted effect of over 65% in size
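Cell-free enzyme assay, 10nM P. pyralis luciferase, luciferin and ATP each at 10uM. Inhibition profiled over a 6-point titration, read as luminescence.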
NPR1 antag cnf: hNpr1 antagonism, confirmation assay; Potency, µM (series often up to 57.6 µM), without a hit: top-dose activity change, negative = inhibition, most hits filed as inhibitors; 1,400 tested, 76% active; HEK293 hNpr1 cGMP GloSensor luminescence, ANP-stimulated; shares compounds with hNpr1 antagonist; AID 1347044; further: nearly all actives have a fitted effect of over 70% in size
Npr2 selectivity: selectivity test of Npr1 antagonists against human Npr2 | AID 1347046 | shares compounds with hNpr1 antagonist | 1,400 tested, 67% active | HEK293 hNpr2 GloSensor cGMP luminescence, CNP-stimulated | Potency, µM (series often up to 57.6 µM), for the others: at the highest dose activity change, negative = inhibition, most hits filed as inhibitors; further: nearly all actives have a fitted effect of over 70% in size
Target sequence (P20594 whole entry, looked up): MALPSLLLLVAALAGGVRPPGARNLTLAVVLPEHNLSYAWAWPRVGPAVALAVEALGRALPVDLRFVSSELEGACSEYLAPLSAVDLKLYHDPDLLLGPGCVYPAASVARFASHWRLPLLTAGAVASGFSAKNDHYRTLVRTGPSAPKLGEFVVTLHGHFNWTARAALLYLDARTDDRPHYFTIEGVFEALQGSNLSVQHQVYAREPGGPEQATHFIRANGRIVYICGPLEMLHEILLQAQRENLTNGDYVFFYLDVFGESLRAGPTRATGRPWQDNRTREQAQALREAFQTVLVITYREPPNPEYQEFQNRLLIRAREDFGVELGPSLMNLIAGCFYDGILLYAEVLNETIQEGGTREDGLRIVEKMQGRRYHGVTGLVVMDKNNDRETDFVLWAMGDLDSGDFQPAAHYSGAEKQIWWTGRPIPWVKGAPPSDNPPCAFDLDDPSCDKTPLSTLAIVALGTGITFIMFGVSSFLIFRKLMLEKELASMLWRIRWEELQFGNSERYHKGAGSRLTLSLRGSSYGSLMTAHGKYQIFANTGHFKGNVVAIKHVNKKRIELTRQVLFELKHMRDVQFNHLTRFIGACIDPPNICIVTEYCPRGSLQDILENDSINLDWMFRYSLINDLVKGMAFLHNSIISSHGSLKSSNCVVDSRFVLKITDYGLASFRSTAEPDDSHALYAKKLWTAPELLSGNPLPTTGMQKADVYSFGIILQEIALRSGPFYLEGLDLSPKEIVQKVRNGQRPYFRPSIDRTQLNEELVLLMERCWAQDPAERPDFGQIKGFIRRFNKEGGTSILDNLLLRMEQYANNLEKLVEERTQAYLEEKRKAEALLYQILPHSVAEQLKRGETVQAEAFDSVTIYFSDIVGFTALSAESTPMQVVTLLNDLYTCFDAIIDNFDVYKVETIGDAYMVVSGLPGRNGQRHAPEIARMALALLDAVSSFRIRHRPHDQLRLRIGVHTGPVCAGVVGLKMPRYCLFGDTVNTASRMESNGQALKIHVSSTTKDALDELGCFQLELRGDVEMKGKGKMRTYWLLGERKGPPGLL
FLuc counter: counter-screen for Npr1 antagonists: firefly luciferase inhibitors | shares compounds with hNpr1 antagonist | purified FLuc enzyme, luminescence, Km substrate | Potency, µM (titrated, usually from 57.6 µM), for the others: top-dose activity change, negative = inhibition, most hits filed as inhibitors | 1,400 tested, 0.7% active | AID 1347047; active means well fitted curve in the direction sought with a large enough effect; inconclusive means small, poorly fitted or top-dose-only effect, or another doubt; inactive means no such curve, though single readings can be large; an effect the other way counts as inactive or inconclusive; further: series mostly up to about 58 µM; 0% is about no effect
GloSensor ctrl: control cell line activity, Npr1 antagonist counter-screen | shares compounds with hNpr1 antagonist | HEK293 GloSensor cGMP, SNP-stimulated, luminescence | Potency, µM (top dose mostly 57.6 µM), without a hit: at the highest dose activity change, negative = inhibition, most hits filed as inhibitors | 1,400 tested, 69% active | AID 1347051; further: on the % scale 0 is the no-effect control and ±100 the full control effect; nearly all actives have a fitted effect of over 70% in size
Active calls of the source: *; i = inactive; u = inconclusive; x = not tested or not shown; [ ] = another dose, or the depositor's remark. Unless noted, the call rests on the fitted dose curve. Potency means the concentration at half of the fitted maximal effect.

SMILES | NIH3T3 tox | hNpr1 antagonist | HEK cytotox | Luciferase inh | NPR1 antag cnf | Npr2 selectivity | FLuc counter | GloSensor ctrl
O=C(NCCc1cccnc1)c1cc2n(n1)CC(c1ccc(Br)cc1)OC2 (stereo not drawn) | u | 11µM* | 40µM* | i | 19µM* | 19µM* | 0% | 12µM*
O=C(Cc1c[nH]c2ncc(-c3ccccc3)cc12)NCCN1CCOCC1 | u | 3%[70.6 µM] | -16%[172 µM] | i | x | x | x | x
Cc1ccc(C2Cn3nnc(C(=O)N4CCN(C(=O)c5ccccc5F)CC4)c3CO2)cc1 (stereo not drawn) | -21% | u | u | i | x | x | x | x
COc1ccc(CN2Cc3[nH]nc(-c4cccc(OC)c4)c3CC2=O)cc1 | u | -12%[70.6 µM] | -25%[172 µM] | i | x | x | x | x
Cc1ccc(-c2nnc(C3CN(C(=O)C4CCCCCC4)CC34CCOCC4)o2)cc1 (stereo not drawn) | -27% | -17% | u | i | x | x | x | x
COc1ccc(CN(C)C(=O)c2ccc3oc(C)cc3c2)c2cccnc12 | u | 5µM* | u | i | 6.9µM* | 6.9µM* | 1% | 4.3µM*
CC1(C(=O)NCc2cccnc2)CCCc2cnc(Nc3ccccc3)nc21 (stereo not drawn) | u | 5%[70.6 µM] | -28%[172 µM] | i | x | x | x | x
Cc1ccccc1C(=O)N1CCCN(c2ccc3nnc(C4CC4)n3n2)CC1 | -11% | x | 4% | x | x | x | x | x
COc1ccc(-c2ccccc2C(=O)N2CCC(NC(=O)Cc3cccc(Cl)c3)CC2)nn1 | -8% | x | i | x | x | x | x | x
O=C(Cc1ccc(F)cc1)N1CCN(c2cc(-c3ccc(Cl)cc3)[nH]n2)CC1 | u | u | 40µM* | i | u | u | 1% | u
CC(=O)N1CCC(Cc2ccc(C(=O)NC3CCN(Cc4ccccc4)CC3)cc2)CC1 | u | 11µM* | u | i | 24µM* | u | 1% | 24µM*
Cc1nc(N2CCC(C(=O)NC3CCCCCCC3)CC2)cc(C(F)(F)F)n1 | -37% | 10µM* | u | u | 7.7µM* | 14µM* | 1% | 7.7µM*
O=C(CCC1CCN(C(=O)c2ccoc2)CC1)N1CCC(Cc2ccccc2)CC1 | u | -22% | u | i | u | -27% | -16% | u
CCCCCNC(=O)c1ccc(-c2ccc(OC)nn2)cc1 | -21%[138 µM] | x | -19%[172 µM] | x | x | x | x | x
CC1=C[C@@H](CNC(=O)CC2(CC(=O)O)CCCC2)[C@H](C(C)C)C[C@H]1Cc1nc2ccccc2n1C | u | 1% | u | i | x | x | x | x
COc1ccc2cc(C3CN(Cc4nc(C(N)=O)no4)CCO3)ccc2c1 (stereo not drawn) | -27% | 3% | -3% | i | x | x | x | x
Cc1ccc(C(=O)Nc2ccc3c(N4CCCCC4)ncnc3c2)cc1F | u | -29% | u | i | x | x | x | x
O=C(N1CC(Oc2ccc(-c3nc(-c4ccccc4)no3)cc2)C1)C1(c2ccccc2)CC1 | u | u | 22µM* | i | u | 22µM* | -12% | 22µM*
O=C(NC1CCCN(CCn2nc3n(c2=O)CCCC3)C1)c1ccc(C(F)(F)F)cc1 (stereo not drawn) | -16% | x | 5% | x | x | x | x | x
CC(C)CN(Cc1cccnc1)C1CN(C(=O)NCc2ccccc2)C1 | -17% | -3% | 0% | i | x | x | x | x
COc1ccc(CN2C=C(C(=O)OCc3noc(-c4cccc(OC)c4)n3)C(C)=NS2(=O)=O)cc1 | u | u | u | i | u | -30% | 0% | u
O=C(Cc1c[nH]c2ncc(-c3ccccc3)cc12)N1CCCC1 | u | u | u | i | 28µM* | u | u | u
Cc1ccsc1C(=O)N1CCN(c2cc(-c3ccc(Cl)cc3)[nH]n2)CC1 | 25µM* | 13µM* | u | i | 24µM* | 27µM* | -11% | 22µM*
CC(C)c1nc2c(c(-c3ccc(Cl)cc3)n1)CCN(Cc1cccc3ccccc13)CC2 | -29% | x | u | x | x | x | x | x
O=C(NCC1CC1)c1nc2c(o1)CCN(Cc1ccc3c(c1)CCO3)CC2 | u | 25µM* | u | i | 44µM* | u | 2%[86.2 µM] | 35µM*
SMILES | NIH3T3 tox | hNpr1 antagonist | HEK cytotox | Luciferase inh | NPR1 antag cnf | Npr2 selectivity | FLuc counter | GloSensor ctrl
COc1ncccc1-c1cc(C(=O)NCCN(C)C)c2c(c1)ncn2C | x | x | x | x | -13%[86.2 µM] | -2%[86.2 µM] | 6%[86.2 µM] | -1%[86.2 µM]
O=C(c1cc2ccccc2[nH]1)N1CCC2(C1)NC(=O)N(Cc1ccc(F)cc1)C2=O (stereo not drawn) | u | 22µM* | u | i | u | u | -23% | 31µM*
O=C(Nc1ccccc1)N1CCCN(c2ccc3nnc(C4CC4)n3n2)CC1 | -6% | x | -3% | x | x | x | x | x
CC(C)c1nc2c(c(-c3ccc(Cl)cc3)n1)CCN(Cc1ccc(N(C)C)cc1)CC2 | -8% | x | -30% | x | x | x | x | x
COC(=O)N1CCCC1C(=O)N1CCC(c2nc3ccncc3[nH]2)CC1 (stereo not drawn) | -8%[138 µM] | x | -3%[172 µM] | x | x | x | x | x
COc1ccccc1C(=O)N1CCCn2nc(C)c(-c3ccnn3C(C)C)c21 | u | -3%[70.6 µM] | -22%[172 µM] | i | x | x | x | x
CC(=O)N1CCN(C(=O)c2nc3sccn3c2-c2ccc(C)cc2)CC1 | -13% | x | -5% | x | x | x | x | x
Fc1ccc(C2Cn3nnc(-c4nc(C5CCCCC5)no4)c3CO2)cc1 (stereo not drawn) | -26% | u | -9% | i | 12µM* | 9.7µM* | -1% | -24%
O=C(Cc1ccccc1Cl)N1CCC(Cc2nc(-c3ccc(F)cc3)no2)CC1 | u | 16µM* | u | i | 12µM* | 15µM* | 4% | 11µM*
CCc1noc(CC2CCOC3(CCN(S(=O)(=O)c4cccc(OC)c4)CC3)C2)n1 (stereo not drawn) | u | 16µM* | u | i | 22µM* | 22µM* | -1% | 19µM*
O=C(C1CCCN1C(=O)c1cccc(Cl)c1)N1CCC(c2nc3ccncc3[nH]2)C1 (stereo not drawn) | 4% | x | i | x | x | x | x | x
COc1ccc(-c2nnc3n2CCN([S+](=O)([O-])c2ccc(C)cc2)C3)cc1 | -22% | -1% | u | i | x | x | x | x
